From the supplement of paper PMC3545927
Some of the results follow. How many sequences the whole screen found active is unknown.

Biological target: furin, P09958
Test: furin cleavage Z-score vs untreated control; higher = more cleavage, active = 3.5 or more, inactive = 1 or less, 8 variable residues between constant flanks
Method: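 Multiplexed peptide-cDNA fusion cleavage assay. 8-mer variable peptides flanked by constant Cys-Ala (N-term) and Ala-Gly-Asn-Ala-Ser-Ala-Ser-Ala (C-term) and conjugated to a cDNA oligonucleotide were bead-immobilised via the N-terminus. They were treated with purified furin at a 1:10 enzyme:substrate ratio in 50 mM HEPES pH 7.5, 1 mM CaCl2, 100 mM NaCl for 7.5, 15 or 30 min. Released cDNA was counted by next-generation sequencing, and log counts versus no-furin controls were lowess-adjusted and converted to robust Z-scores.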

furin, P09958, sequence (P09958 whole entry): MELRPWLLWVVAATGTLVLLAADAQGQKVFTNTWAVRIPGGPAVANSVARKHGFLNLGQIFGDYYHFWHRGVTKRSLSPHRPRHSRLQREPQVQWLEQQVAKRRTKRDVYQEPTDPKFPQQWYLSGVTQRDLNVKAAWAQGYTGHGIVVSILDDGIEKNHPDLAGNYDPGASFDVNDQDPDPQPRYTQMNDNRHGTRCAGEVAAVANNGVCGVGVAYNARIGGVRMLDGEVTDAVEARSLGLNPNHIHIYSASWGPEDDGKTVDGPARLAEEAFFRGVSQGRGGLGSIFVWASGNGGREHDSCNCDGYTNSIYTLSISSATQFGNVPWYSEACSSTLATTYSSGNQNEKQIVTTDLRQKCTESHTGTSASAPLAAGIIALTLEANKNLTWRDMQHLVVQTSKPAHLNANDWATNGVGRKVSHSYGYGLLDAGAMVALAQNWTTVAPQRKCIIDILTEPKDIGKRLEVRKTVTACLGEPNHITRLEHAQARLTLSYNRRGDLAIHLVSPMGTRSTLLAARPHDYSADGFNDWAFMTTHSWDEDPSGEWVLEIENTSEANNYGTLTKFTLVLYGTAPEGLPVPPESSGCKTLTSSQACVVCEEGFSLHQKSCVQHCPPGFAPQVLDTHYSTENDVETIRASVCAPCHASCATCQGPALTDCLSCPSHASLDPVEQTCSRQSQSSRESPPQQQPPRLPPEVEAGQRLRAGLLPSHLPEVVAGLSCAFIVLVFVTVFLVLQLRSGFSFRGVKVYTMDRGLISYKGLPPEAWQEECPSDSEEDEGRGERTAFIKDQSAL

Sequence | furin cleavage Z-score (7.5 min) | furin cleavage Z-score (15 min) | furin cleavage Z-score (30 min)
CAEDTTPCSGAGNASASA [HC1971] | 0.299 (inactive) | -1.06 (inactive) | -0.5 (inactive)
CAADGGCSGGAGNASASA [HC811] | -1.33 (inactive) | -0.697 (inactive) | -0.396 (inactive)
CAERVTSTWVAGNASASA [HC2173] | -0.173 (inactive) | -0.632 (inactive) | -2.09 (inactive)
CARPPRSATAAGNASASA [FS-2058] | 1.66 | 4.98 (active) | 3.61 (active)
CAAAPGAATAAGNASASA [HC1071] | -1.75 (inactive) | 0.135 (inactive) | -1.91 (inactive)
CARPKKRAETAGNASASA [FS-1760] | -0.848 (inactive) | 2.01 | 0.187 (inactive)
CARPPRSIVTAGNASASA [FS-2439] | 2.64 | 4.75 (active) | 6.76 (active)
CARTGRSIVYAGNASASA [FS-2465] | 2.57 | 5.05 (active) | 6.39 (active)
CARPRRLSTAAGNASASA [FS-3022] | -0.374 (inactive) | 0.291 (inactive) | 1.13
CARPQRLIDHAGNASASA [FS-3020] | -0.401 (inactive) | -0.141 (inactive) | -0.235 (inactive)
CARTGRSREVAGNASASA [FS-3105] | 0.737 (inactive) | -1.37 (inactive) | 1.18
CARPPRSPDHAGNASASA [FS-2740] | 4.56 (active) | 5.51 (active) | 4.52 (active)
CACPNSSIVYAGNASASA [HC264] | 0.0997 (inactive) | 0.251 (inactive) | -0.406 (inactive)
CARPVRGIHTAGNASASA [FS-3030] | 1.52 | 0.149 (inactive) | 3.15
CASGTFPINAAGNASASA [HC1189] | -0.56 (inactive) | -1.29 (inactive) | -0.783 (inactive)
CAGGCSGGAYAGNASASA [HC812] | 0.0451 (inactive) | -0.928 (inactive) | -1.91 (inactive)
CAFLVQAWKSAGNASASA [HC1472] | -0.545 (inactive) | -1.14 (inactive) | 0.129 (inactive)
CAPPGDPPQPAGNASASA [HC1545] | 0.491 (inactive) | -1.28 (inactive) | -0.552 (inactive)
CAVQWMNRLIAGNASASA [HC1117] | -0.371 (inactive) | -0.656 (inactive) | -0.702 (inactive)
CATYSRCGSGAGNASASA [HC457] | -0.645 (inactive) | -0.493 (inactive) | 0.00889 (inactive)
CAAILHTPGCAGNASASA [HC270] | 0.368 (inactive) | 1.18 | -0.0199 (inactive)
CARGPRSATHAGNASASA [FS-1894] | 3.56 (active) | 2.79 | 2.67
CARGPRSSSAAGNASASA [FS-1712] | -0.135 (inactive) | -0.114 (inactive) | -1.14 (inactive)
CARLLRDADDAGNASASA [FS-2278] | -0.832 (inactive) | -0.574 (inactive) | -0.464 (inactive)
CARLLRSLTHAGNASASA [FS-2993] | 1.05 | 3.14 | 4.05 (active)
CARPPREEGKAGNASASA [FS-2438] | -0.719 (inactive) | -0.617 (inactive) | -0.558 (inactive)
CARLRRLLWIAGNASASA [FS-2044] | -1.02 (inactive) | -0.859 (inactive) | 0.923 (inactive)
CARPPRSTCQAGNASASA [FS-2580] | 2.35 | 3.89 (active) | 3.84 (active)
CARPPRGFQPAGNASASA [FS-3019] | -1.18 (inactive) | -0.836 (inactive) | -0.248 (inactive)
CARGPRSYPHAGNASASA [FS-2935] | -0.268 (inactive) | 1.01 | 0.916 (inactive)
